This is an account of results in PubChem BioAssay AID1422 (Emory University Molecular Libraries Screening Center, 2008).

Molecules are shown by their SMILES. “And” between values parts separate entries of the source, which are not always exact repeats. Equal entries are not always repeated. Out of some 260,000 compounds screened, about 1,300 (0.5%) were called active.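 Rule for the calls: active = percent inhibition above 40 after rounding to a whole number; inactive = the rest.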 The entries come from a sample that favours actives as a whole. Some structures have more than one record in an assay (separate samples or runs), and their calls can disagree.

For this assay, the target named is Prostaglandin E2 receptor EP2 subtype (Homo sapiens) (UniProt P43116). The experiment in a line: human EP2 receptor antagonists, primary screen, TR-FRET cAMP, C6 glioma cells (AID 1422).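 Note: rat C6 glioma host cells with rolipram phosphodiesterase inhibitor present; the protocol text gives 20 µM as final concentration.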 The conditions noted are these: C6 glioma cells expressing human EP2, cAMP TR-FRET; at 25 µM; stronger effect = higher value; cells stimulated with saturating PGE2. A general note: In TR-FRET formats the signal depends on donor and acceptor labels being close together.
Chain of Prostaglandin E2 receptor EP2 subtype (Homo sapiens) (P43116 whole entry, looked up): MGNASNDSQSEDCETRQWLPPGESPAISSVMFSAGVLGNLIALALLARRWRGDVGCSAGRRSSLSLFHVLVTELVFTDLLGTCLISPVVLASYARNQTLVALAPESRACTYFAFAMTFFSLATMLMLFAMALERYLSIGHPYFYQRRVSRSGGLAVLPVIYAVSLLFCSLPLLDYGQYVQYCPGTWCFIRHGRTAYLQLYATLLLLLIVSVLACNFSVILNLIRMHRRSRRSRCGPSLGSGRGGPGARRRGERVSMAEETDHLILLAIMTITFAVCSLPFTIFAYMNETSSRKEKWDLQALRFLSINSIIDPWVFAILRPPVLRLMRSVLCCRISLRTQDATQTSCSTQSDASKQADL
On to `c1ccc2c(c1)OCC(CNc1ncnc3nc[nH]c13)O2` (stereo not given), for which the inhibition – broadly, the relative decrease from the control value, in per cent – was 10.3% (inactive). The figure for `COc1ccc2[nH]c(=O)c(CN(Cc3ccc4c(c3)OCO4)S(=O)(=O)c3ccc(F)cc3)cc2c1` is 12% (inactive); for `COC(=O)C1=C(C)NC2=C(C(=O)c3ccccc32)C1c1ccc(-c2ccc(C(=O)O)cc2)o1` (stereo not given) it is 42.5% (active); for `Cc1ccc2c(c1)C1CN(C)CCC1N2C(=S)Nc1ccc(Cl)cc1Cl` (stereo not given) it is 15.3% (inactive). With `C=COCCNC(=O)Cn1nc(C)n2c(cc3occc32)c1=O` the figure was 7.9% (inactive); with `COc1cc(C2C(C(=O)c3ccc(C)o3)=C(O)C(=O)N2Cc2cccnc2)ccc1O` (stereo not given), -0.43% (inactive). The figure for `CC1CCCCN1C(=O)CSc1nc(-c2ccccc2)cc(C(F)(F)F)n1` (stereo not given) is 12.9% (inactive). For `CCn1c(=O)n(CC)c2cc(CN(Cc3ccc(C)s3)CC(C)O)ccc21` (stereo not given), the inhibition is 1.95% (inactive). `COc1ccccc1OCC(O)Cn1c(=N)n(C)c2ccccc21` (stereo not given): the inhibition is 8.65% (inactive).

With `Cc1cc(C(=O)NCCc2ccc(Cl)cc2)n(-c2ccccc2)n1`, the inhibition is 6.8% (inactive).

For the compound `COc1ccc(NC(=O)CSc2nnc3c4c5c(sc4ncn23)CC(C)CC5)cc1` (stereo not given), the inhibition is 46.8% (active). The figure for `Cc1ccc(NC(=O)CSc2nnc(-c3ccncc3)n2C2CCCCC2)c(C)c1` is 15.8% (inactive). With `CC(NC(=O)C1CCN(c2nc3ccccc3n2C)CC1)c1ccccc1` (stereo not given) the figure was 7.13% (inactive); with `CCc1c(-c2ccccc2)nc(N)c(C#N)c1-c1cccs1`, 5.93% (inactive); with `COc1ccc(NS(=O)(=O)c2ccc(NC(=S)NC(=O)/C=C/c3ccc(C)cc3)cc2)nn1`, 63.2% (active). The figure for `CC(Nc1nc(N2CCN(CCO)CC2)nc2ccccc12)c1ccccc1` (stereo not given) is 7.4% (inactive); for `CC(=O)Nc1cc(C(=O)O)ccc1S(=O)(=O)c1ccc(Cl)cc1` it is 5.25% (inactive).

On to `Cc1c(O)c(Br)c(C)c(O)c1Br` (tested in a mixture with another compound), for which the inhibition is 105% (active). The figure for `COc1ccc(C2(O)CCN(CCN3CCCCC3)CC2)c(OC)c1` is 12.5% (inactive); for `COc1ccc(-n2nnnc2SCC(=O)Nc2ccc(N(C)C)cc2)cc1` it is 8.77% (inactive); for `CS(=O)(=O)c1ccc(Cl)c(NC(=O)Nc2ccccc2)c1` it is 6.72% (inactive). Regarding `COc1ccccc1C1(NC(=O)c2snnc2C)CCCC1`, the inhibition was 10.4% (inactive). The figure for `COc1ccc2[nH]c(=O)c(CN(Cc3ccco3)S(=O)(=O)c3c(C)ccc4nsnc34)cc2c1` is 46.1% (active); for `COc1ccccc1CC(=O)Nc1ccc([N+](=O)[O-])cc1OC` it is 2.1% (inactive); for `Cc1ccc(-c2cc(N)c(=O)n(CC(=O)N3c4ccccc4CC3C)n2)o1` (stereo not given) it is 9.35% (inactive). For `COc1ccccc1NC(=O)C1=C(C)NC2=C(C(=O)CCC2)C1c1ccc(C)o1` (stereo not given), the inhibition is 2.07% (inactive). With `Cc1cccc(N(CC(=O)NC2CCCC2)C(=O)c2snc(C(=O)NC3CCCCC3)c2N)c1C` the figure was 13.6% (inactive); with `CCn1cc(/C=C/c2nc3ccccc3c(=O)n2C)c2ccccc21`, 16.1% (inactive).

Consider `O=c1[nH]c2cc3c(cc2cc1C(c1nnnn1C1CCCCC1)N1CCCCC1)OCCO3` (stereo not given), for which the inhibition was 6.82% (inactive). With `CN(C)c1ccc(C=C2C(=O)OC3(CCCC3)OC2=O)cc1` the figure was 41.7% (active) and 7.71% (inactive). The figure for `Cc1ccccc1C(=O)Nc1ccc(N2CCCCCC2)cc1` is -0.3% (inactive); for `Cc1sc2nc(C(C)C)nc(SCC(=O)NCc3ccccc3)c2c1C` it is 4.54% (inactive). With `CN(C)c1ncc(CN2CCC(O)(c3ccccc3F)CC2)cn1` the figure was 5.6% (inactive); with `Fc1ccc2[nH]c3c(N4CCSCC4)ncnc3c2c1`, 59.2% (active); with `CCOc1ccc(C2C(C(=O)c3ccco3)=C(O)C(=O)N2CCOC)cc1OC` (stereo not given), 8.68% (inactive).

As to `CC1=NN(Cc2ccccc2)C(=O)/C1=C/c1ccc(N(C)C)cc1`, the inhibition was 18.2% (inactive). The figure for `CCc1nnc(NC(=O)CSc2nnnn2-c2ccc(F)cc2)s1` is 7.48% (inactive); for `O=C(O)COc1nc(N2CCCCC2)nc(N2CCCCC2)n1` it is 11.5% (inactive). The figure for `Cc1cc2c(cc1C)NC1=C(N2)O[C@H](c2c[nH]c3ccc(COc4ccccc4)cc23)C1=O` is 56.3% (active); for `CC1CCc2c(sc3ncn4c(SCC(=O)N5CCc6ccccc65)nnc4c23)C1` (stereo not given) it is 16.8% (inactive). With `CC(C)(C)NC(=O)Cn1nc(-c2nccc3ccccc23)oc1=O`, the inhibition was 2.81% (inactive).

For the compound `CC(C)OCCCNC(=O)c1cc(Sc2ccc(F)cc2)nc2ccccc12`, the inhibition was 8.64% (inactive). For `O=C1C=C(c2ccc(Cl)cc2)C(=O)N1Nc1ccccc1`, the inhibition was 134% (active).

Regarding `O=C(O)[C@@H]1CS[C@]2(CCCN(Cc3ccccc3)C2)N1`, the inhibition was 46.7% (active). The figure for `O=C(CN1C(=O)[C@@H]2CCCN2C(=O)c2ccccc21)Nc1ccc2c(c1)OCCO2` is 6.18% (inactive).

In the case of `COc1ccccc1NC(=S)N(Cc1cc2cccc(C)c2[nH]c1=O)CC1CCCO1` (stereo not given), the inhibition is 15.9% (inactive).

In the case of `ClC(Cl)(Cl)C(N1CCN(c2ccccc2)CC1)N1CCN(c2ccccc2)CC1`, the inhibition is 46.7% (active). As for `Oc1ccccc1-c1nc2cnccn2c1NCc1ccccc1`, the inhibition was 9.33% (inactive). With `CCOC(=O)c1c(-c2ccc(C)cc2C)csc1NC(=O)CSc1nnnn1C` the figure was 44.2% (active).

As to `CCN1CCN(C(=O)Nc2cccc(Cl)c2)CC1`, the inhibition was 10.7% (inactive). With `CCCC(=O)C1CCN(Cc2ccccc2)CC1` the figure was 13% (inactive); with `Cc1ccc(-c2nc(C)sc2CC(=O)O)cc1`, 8.08% (inactive); with `CCC(c1nnnn1C(C)(C)C)N(Cc1ccccc1)Cc1cc2ccc(C)cc2[nH]c1=O` (stereo not given), 5.18% (inactive). With `Oc1c(Cl)cc(Cl)c(Cl)c1Cc1c(O)c(Cl)cc(Cl)c1Cl` the figure was 113% (active) and 18.5% (inactive); with `O=c1[nH]c2cc3c(cc2cc1CN(Cc1cccnc1)S(=O)(=O)c1ccc(Cl)cc1)OCCO3`, 19.4% (inactive).

As to `Cc1ccc(CN(Cc2cc3c(C)cc(C)cc3[nH]c2=O)C(=O)NC2CCCCC2)cc1`, the inhibition is 8.55% (inactive). As to `COc1ccc(CN(Cc2cccnc2)C2CC(C)(C)NC(C)(C)C2)cc1OC`, the inhibition is 9.23% (inactive).

As for `COc1cc(OC)cc(-n2nnnc2SCC(=O)N2CCN(C)CC2)c1`, the inhibition was 10.8% (inactive). `COc1ccc2cc(CN(C(=O)Nc3ccc(F)cc3)C3CCCC3)c(=O)[nH]c2c1`: the inhibition is 8.38% (inactive). `CCCN1/C(=C/c2ccc3ccccc3[n+]2CC)Sc2cc(NC(C)=O)ccc21`: the inhibition is 13.2% (inactive).
